Test results reported in PubChem BioAssay (NCATS).
Records with an inconclusive call do not appear. Entries that show only a call come without a potency. The source made the active and inactive calls. Calls follow the shape of the dose curve; as a rule, active = well fitted inhibition curve with a large enough effect; inconclusive = small, poorly fitted or top-dose-only effect; inactive = flat fitted curve, though single readings scatter.

Key:
Experiment in all cases: qHTS profiling for inhibitors of Plasmodium falciparum proliferation (AID 504749); also: nearly all actives have a fitted effect of over 60% in size
Settings in all cases: P. falciparum in erythrocytes, SYBR Green DNA, 72 h; series mostly up to 28.7 µM
[1] = system: CP252
Outline: (§1)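 SYBR Green fluorescence of parasite DNA, read after lysis and overnight dark incubation, measured growth over 72 h in erythrocyte culture at 0.3% parasitemia and 2.5% hematocrit. Data normalised to DMSO and 0.29 uM artemisinin, with plate-drift correction.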

[2] = system: CP260
Outline: as §1

[3] = system: CP268
Outline: as §1

[4] = system: CP269
Outline: as §1

[5] = system: CP286
Outline: as §1

[6] = system: CP250
Outline: as §1

[7] = system: CP262
Outline: as §1

[8] = system: CP266
Outline: as §1

[9] = system: CP265
Outline: as §1

[10] = system: CP256
Outline: as §1
Potency is read from the fitted curve at half-maximal effect.

Row | Structure (SMILES) | Potency [1] | Potency [2] | Potency [3] | Potency [4] | Potency [5] | Potency [6] | Potency [7] | Potency [8] | Potency [9] | Potency [10]
1 | COC(=O)[C@H]1[C@H]2C[C@@H]3c4[nH]c5cc(OC)ccc5c4CCN3C[C@H]2C[C@@H](OC(=O)c2cc(OC)c(OC)c(OC)c2)[C@@H]1OC | 11.2 µM (active) | 11.2 µM (active) | 15.1 µM (active) | 9.53 µM (active) | 11.2 µM (active) | – | – | – | – | –
2 | CCC(=O)c1ccc2c(c1)N(CCCN(C)C)c1ccccc1S2 | – | 11.2 µM (active) | – | – | – | inactive | inactive | inactive | – | –
3 | CN(C)CCN(Cc1cccs1)c1ccccn1 | – | – | – | – | – | – | inactive | – | 10 µM (active) | –
4 | CCCCCCCC/C=C\CCCCCCCC(=O)NCc1ccc(O)c(OC)c1 | – | – | inactive | inactive | – | – | inactive | inactive | 10 µM (active) | 11.2 µM (active)
5 | NC(N)=NC(=O)Cc1c(Cl)cccc1Cl | – | 10 µM (active) | inactive | – | – | 7.08 µM (active) | 4.26 µM (active) | inactive | – | 12.6 µM (active)
6 | CC(C)(C)c1ccc(C(=O)CCCN2CCC(OC(c3ccccc3)c3ccccc3)CC2)cc1 | 10 µM (active) | 10 µM (active) | – | 7.57 µM (active) | 8.91 µM (active) | – | – | – | – | –
7 | CC(C)NNC(=O)c1ccncc1 | – | inactive | inactive | inactive | inactive | inactive | inactive | inactive | inactive | –
8 | COc1ccc(CCN(C)CCCC(C#N)(c2cc(OC)c(OC)c(OC)c2)C(C)C)cc1OC (configuration not stated) | – | – | – | – | – | inactive | – | inactive | inactive | –
9 | CCN(CC)CCOCCOC(=O)C1(c2ccccc2)CCCC1 | inactive | 11.2 µM (active) | 15.1 µM (active) | 13.5 µM (active) | 12.6 µM (active) | – | inactive | inactive | 3.98 µM (active) | 11.2 µM (active)
10 | COCCOC(=O)C1=C(C)NC(C)=C(C(=O)OC(C)C)C1c1cccc([N+](=O)[O-])c1 (configuration not stated) | – | – | – | – | – | inactive | inactive | inactive | – | inactive
11 | Cc1ccc(Cl)c(Nc2ccccc2C(=O)O)c1Cl | inactive | – | inactive | inactive | inactive | inactive | inactive | inactive | inactive | inactive
12 | OC(CCN1CCCCC1)(c1ccccc1)C1CCCCC1 (configuration not stated) | inactive | – | inactive | inactive | inactive | inactive | inactive | inactive | – | inactive
13 | COC(=O)[C@@H](N)Cc1ccc(O)c(O)c1 | inactive | inactive | inactive | – | inactive | – | – | inactive | inactive | inactive
14 | CC1=NS(=O)(=O)c2cc(Cl)ccc2N1 | – | inactive | inactive | inactive | inactive | – | inactive | inactive | inactive | –
15 | CN(C)CC[C@@H](c1ccc(Br)cc1)c1ccccn1 | – | inactive | – | – | inactive | inactive | inactive | inactive | – | –
16 | C#CCN(C)CCCOc1ccc(Cl)cc1Cl | inactive | inactive | inactive | inactive | inactive | – | inactive | inactive | inactive | inactive
17 | CC(C)[N+](C)(CCOC(=O)C1c2ccccc2Oc2ccccc21)C(C)C | – | – | – | – | – | – | – | inactive | – | –
18 | NC(N)=N/N=C/c1c(Cl)cccc1Cl | – | – | – | – | 11.2 µM (active) | – | 13.5 µM (active) | – | – | –
19 | C[C@]12CCC(=O)C=C1CC[C@@H]1[C@@H]2CC[C@@]2(C)[C@H]1CC[C@]2(O)C(=O)CO | inactive | inactive | inactive | inactive | inactive | – | inactive | inactive | inactive | inactive
20 | COc1cc(C(=O)OCCCN2CCCN(CCCOC(=O)c3cc(OC)c(OC)c(OC)c3)CC2)cc(OC)c1OC | – | 10 µM (active) | – | 7.57 µM (active) | 10 µM (active) | 10 µM (active) | – | – | 11.2 µM (active) | –
21 | CCn1ccnc1CC1COc2ccccc2O1 (configuration not stated) | inactive | – | inactive | inactive | inactive | inactive | inactive | inactive | inactive | inactive
